Among all 48,000 compounds or so, about 13,000 (27%) showed an effect of 50% or more. Some of the results follow.
What follows are compounds tested on Wolbachia pipientis (assay: Anti-Wolbachia Cell-Based Screen). Details: 5 µM.
Format: functional
Set-up: scale not given: in the data most compounds retested in dose-response had high values

Row | Compound | Percent Effect [%]
1 | CCOc1ccccc1C(C(=O)O)N(C)Cc1nnc(C)o1 (stereo unspecified) | 103.2
2 | Cc1ccc(C(=O)N2CCN(C(=O)Nc3ccccn3)CC2)o1 | 12.27
3 | COCCN(C)C(C)c1cccc(S(N)(=O)=O)c1 (stereo unspecified) | 128.5
4 | N#Cc1cccc(CN2CCN(Cc3cscn3)CC2)c1 | -8.185
5 | CC(C)CS(=O)(=O)CC(=O)NC(C)c1nnc2n1CCC2 (stereo unspecified) | 85.29
6 | CN1CCN(Cc2cnc3n2CCN(C(=O)c2cnccn2)C3)CC1 | -7.558
7 | COCC(=O)NCCC(=O)N1CCN(S(=O)(=O)c2ccc(Br)cc2)CC1 | 15.42
8 | CO[C@H]1CC[C@H]2[C@H]1OCCN2C(=O)c1ccc(C)nc1 | 6.779
9 | CC1CCN(C(=O)Cc2ccc(S(=O)(=O)C(F)F)cc2)CC1 | 3.078
10 | COCC(=O)N1CCCC2(CCN(c3cncnc3)C2=O)C1 (stereo unspecified) | -8.381
11 | CC(C)n1[nH]c(=O)c2c1NC(=O)CC2c1cccc(OC(F)F)c1 (stereo unspecified) | 18.26
12 | Cc1ccc(C2CCCN2Cc2nc3c(cnn3C)c(=O)[nH]2)cc1C (stereo unspecified) | 2.271
13 | COCCNC(=O)C1CN(Cc2ccncc2)Cc2ccnn2C1.O=C(O)C(F)(F)F.O=C(O)C(F)(F)F.O=C(O)C(F)(F)F (stereo unspecified) | 13.9
14 | Cc1ccc(N2CCN(C(=O)C(O)c3cccc(Cl)c3)CC2=O)cc1 (stereo unspecified) | -0.06478
15 | c1cnn(CC2CCCCN2Cc2cn3ccsc3n2)c1 (stereo unspecified) | 2.763
16 | COc1ccc(CC(=O)N2CCC(c3nncn3C)CC2)cc1F | -9.824
17 | Cc1cn2cc(C(=O)NC3CCCN(c4ncccn4)C3)ccc2n1 (stereo unspecified) | -3.56
18 | FC1(F)CCN(Cc2ccccn2)CC12CCN(c1ncccn1)C2.O=C(O)C(F)(F)F (stereo unspecified) | 99.55
19 | Cc1nc(C)n(CC2CCCN(CCOc3cccc(F)c3)C2)n1 (stereo unspecified) | 75.5
20 | O=c1n(CCn2cccc2)nc(C2CCNCC2)n1Cc1ccccc1 | -16.93
21 | CCN1CCN(CC(O)c2cc(Cl)ccc2Cl)CC1 (stereo unspecified) | -3.784
22 | CS(=O)(=O)N1CCOCC2(CCN(C(=O)c3cccnc3)CC2)C1.O=C(O)C(F)(F)F | -2.226
23 | CCOCc1nc2c(c(NCc3cc(C)on3)n1)CCN(C(C)=O)CC2 | -0.7778
24 | Cc1noc(CN2CCN(C(=O)c3ccccn3)CC2)n1 | -3.094
25 | CCc1cnc(CNc2ccc(C(=O)NCc3ccco3)cc2C)o1 | 4.048
26 | COc1ccc(C)cc1-n1cnnc1C1CCCN(C)C1 (stereo unspecified) | 8.034
